High-throughput results as filed in PubChem BioAssay.
CR mimetic SO: caloric restriction mimetics inhibiting age-related superoxide in yeast; S. cerevisiae aged cells, superoxide DHE fluorescence; active compounds read low; superoxide response (% of plate mean), % at 10 µM; hit rate 0.18% among 330,000; AID 2690;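 active means superoxide response under a set limit, about three screen SD below normal, cut at about 65% in these data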;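 further: yeast aged for seven days with compound at 30 °C before DHE staining; 100% = average MFI of all compound-treated wells on the plate with controls excluded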
tim10-1 inh: tim10-1 yeast growth inhibition; S. cerevisiae tim10-1 ts strain growth, BacTiter-Glo, 24 h; inhibition, % at 20 µM; hit rate 2.2% among 330,000; AID 463190;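 active means inhibition of at least 40%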;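 further: mutant grown at 25 °C; 0% = DMSO wells with yeast and 100% = wells holding no yeast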
NLRP3 yeast inh: inhibitors of NALP3 inflammasome in yeast | inhibition, % at 10 µM | hit rate 0.39% among 330,000 | AID 2825 | Yeast reconstituted NLRP3/ASC/caspase-1, beta-gal luminescence, 24 h;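 active means inhibition of 50% or more; inactive means inhibition below 50%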;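 further: plate controls were induced DMSO wells for no effect and uninduced yeast grown without galactose for full effect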
TIM10 inh: growth inhibitors of TIM10 yeast strain. AID 463195. inhibition, % at 10 µM. S. cerevisiae TIM10 strain growth, BacTiter-Glo luminescence, 24 h. hit rate 1.4% among 330,000;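 active means inhibition of 40% or more at the single tested concentration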;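 further: wild-type TIM10 isogenic control strain grown at permissive 25 °C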
tim23-1 inh: growth inhibitors of tim23-1 mutant yeast; S. cerevisiae tim23-1 growth, BacTiter-Glo luminescence, 24 h; inhibition, % at 20 µM; hit rate 1.3% among 330,000;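 active means growth inhibition of the mutant yeast at or above 50%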;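 further: temperature-sensitive mutant grown at 25 °C; plate controls were DMSO-treated mutant yeast for no effect and medium wells lacking yeast for full effect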
tim10-1 conf: tim10-1 yeast growth inhibition, confirmed. hit rate 56% among 7,400. S. cerevisiae tim10-1 ts strain growth, BacTiter-Glo, 24 h. inhibition, % at 20 µM. AID 463213. shares compounds with tim10-1 inh;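 active means inhibition of yeast growth at or above a set limit in either of two repeat tests at 20 µM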;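 further: tim10-1 mutant grown at permissive 25 °C to find synthetic lethal compounds; 0% = DMSO yeast wells and 100% = medium wells without yeast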
* = called active by the depositor; / = not tested or not shown. Hits are enriched below; roughly 3.8% of the tested compounds scored in any of these assays.

SMILES | CR mimetic SO | tim10-1 inh | NLRP3 yeast inh | TIM10 inh | tim23-1 inh | tim10-1 conf
Cc1ccc(S(=O)(=O)/C=C/c2ccccc2)cc1 | 111 | 48* | 22 | 18 | 48 | 26
Cc1cc2nc(N)sc2cc1[N+](=O)[O-] | 103 | 15 | 1 | 9 | 20 | /
C/C(=N\Nc1nc2ccccc2s1)c1ccc2c(c1)OCO2 | 100 | 42* | 2 | 31 | 23 | 5
Cc1ccc(/C=C/S(=O)(=O)Nc2ccc(C)cc2)cc1 | 103 | 8 | 31 | 9 | 9 | /
Cc1cccc(C(=O)N[C@H](C(=O)Nc2nc3ccc(S(C)(=O)=O)cc3s2)C(C)C)c1 | 100 | 19 | 1 | 1 | 9 | /
CC[C@@]12C(=O)N(c3cccc(F)c3)C(=O)N1[C@H](c1ccc(Cl)cc1)[C@@H]1C(=O)N(C3CCCCC3)C(=O)[C@@H]12 | 96 | 12 | -5 | 12 | 21 | /
COc1ccc(Nc2ncnc3c2cnn3Cc2ccccc2)cc1 | 84 | 46* | 11 | 29 | 38 | 34*
COc1ccccc1CNC(=O)C1CCC(CNS(=O)(=O)c2cccc3cccnc23)CC1 (configuration not stated) | 91 | -3 | -11 | -3 | 9 | /
O=CNC1CCCc2c1[nH]c1ccc(Cl)cc21 (configuration not stated) | 106 | 45* | 8 | 30 | 33 | 28
COc1cccc2cc(C(=O)CS(=O)(=O)c3ccc(C)cc3)c(=O)oc12 | 104 | 33 | 9 | -4 | 37 | /
CCCCN1C(=O)NC(NC(=O)c2ccco2)(C(F)(F)F)C1=O (configuration not stated) | 101 | 14 | 2 | -1 | 8 | /
COc1ccc(CN2C(=O)[C@@H]3Cc4c([nH]c5ccccc45)C(C)(C)N3C2=O)cc1 | / | 44* | 9 | 27 | 43 | 22
COc1ccccc1-n1c(SCC(=O)c2ccc(O)cc2O)nc2cc([N+](=O)[O-])ccc21 | 92 | 41* | 17 | 4 | 39 | 29
COc1ccc(OC)c(-c2cc(C(=O)N3CCc4ccccc4C3)no2)c1 | 108 | 41* | 7 | 23 | 38 | 27
O=C(/C=C/c1ccc(OC2CSC2)cc1)c1ccccc1 | 87 | 44* | 40 | 23 | 26 | 33*
O=C(O)c1ccc(-c2nnc(-c3ccccc3)o2)cc1 | 99 | 10 | -2 | 15 | 15 | /
Fc1ccc(F)c(NC(=S)NCCc2ccccc2)c1 | 106 | 46* | 36 | 35 | 28 | 28
COc1ccc(OC)c(NC(=O)CSc2nc3n[nH]c(C)c3c(=N)n2-c2cccc(Cl)c2C)c1 | 112 | 43* | 3 | 15 | 34 | 6
COc1ccc(N2CCC(CNC(=O)Nc3cccc(OC)c3)C2)cc1 (configuration not stated) | 87 | 46* | 19 | 22 | 10 | 40*
C=CC[C@@H](CC(=O)NCCO)C(=O)N[C@@H](C)COC(=O)[C@H](CC=C)CC(=O)OC(C)(C)C | 91 | -12 | 25 | 4 | -13 | /
O=C(Nc1ccc(S(=O)(=O)N2CCOCC2)cc1)c1ccc([N+](=O)[O-])o1 | 121 | 28 | -6 | 18 | 26 | /
COc1ccc(C(=O)c2ccc(OC)cc2O)c(O)c1 | 96 | 41* | 35 | 15 | 21 | 36*
S=c1[nH]cc(-c2ccccc2)n1-c1ccccc1 | 84 | 44* | 9 | -5 | 3 | 1
CC(C)=CCC/C(C)=C/CC/C(C)=C/CC/C(C)=C/CC1=C(C)C(=O)c2ccccc2C1=O | 112 | 26 | -2 | 16 | 32 | /
COc1ccc(S(=O)(=O)n2c([N+](=O)[O-])cnc2C)c(C)c1C | 100 | -3 | 20 | -7 | 10 | /
SMILES | CR mimetic SO | tim10-1 inh | NLRP3 yeast inh | TIM10 inh | tim23-1 inh | tim10-1 conf
CCn1c(=O)n(CC)c2cc(N3CCCC3)c(NC(=O)c3cc(Br)ccc3OC)cc21 | 124 | 44* | 9 | 4 | 40 | -3
COc1cccc(C2Nc3ccccc3NC3=C2C(=O)CC(C)(C)C3)c1 (configuration not stated) | 99 | 5 | 12 | -9 | 9 | /
O=C(/C=C/c1cccc([N+](=O)[O-])c1)NCCSCc1ccccc1Cl | 100 | 36 | 13 | 36 | 41 | /
Cc1ccc(CN2CCSc3ccc(C(=O)N4CCOCC4)cc32)cc1 | 99 | 41* | 21 | 4 | 38 | 15
O=C(NC(=S)Nc1cc(-c2nc3ccccc3[nH]2)ccc1Cl)c1ccc2c(c1)OCO2 | 104 | 1 | 11 | 14 | -5 | /
COC(=O)c1ccccc1NC(=O)C1CCCN(S(=O)(=O)c2ccccc2)C1 (configuration not stated) | 82 | 40* | 29 | 9 | 39 | 29
O=C(O)c1ccccc1Nc1cc(Cl)c2nonc2c1[N+](=O)[O-] | 113 | 2 | 26 | -9 | 12 | /
COc1cc(C(=O)NCc2nnc(SCC(=O)Nc3ccc4c(c3)OCO4)o2)cc(OC)c1OC | 93 | 17 | 26 | 9 | 3 | /
S=C(Nc1ccc2[nH]ccc2c1)NC1CCCCC1 | 112 | 42* | 18 | 35 | 24 | 8
CN(C)CCCN(C(=O)c1ccco1)c1nc2cc3c(cc2s1)OCO3 | 96 | 10 | 19 | 7 | 6 | /
COc1ccc(NC(=S)N(C)CC2COc3ccccc3O2)cc1 (configuration not stated) | 97 | 23 | 15 | 20 | 29 | /
CC(C)(C)OC(=O)C[C@H]1C/C=C\C[C@@H](CC(=O)N[C@@H](CO)Cc2ccccc2)C(=O)NCCOC1=O | 111 | 3 | 18 | 2 | 7 | /
COc1cc(/C=N/NC(=O)NC23CC4CC(CC(C4)C2)C3)ccc1O | 115 | 51* | -2 | 18 | 50 | 14
Cc1sc2nc(SCc3nc4ccccc4[nH]3)n(Cc3ccco3)c(=O)c2c1C | 100 | 52* | -8 | 29 | 46 | 35*
CCn1c(=O)n(CC)c2cc(N3CCCC3)c(NC(=O)c3ccc(C)cc3)cc21 | 93 | 42* | 15 | -9 | 32 | -15
OCCN1CCN(CC/C=C2/c3ccccc3Sc3ccc(C(F)(F)F)cc32)CC1 | 84 | 51* | 15 | 18 | 13 | 24
Cc1nc(CS(=O)(=O)c2ccc(Cl)cc2)cc(Sc2ccccc2Cl)n1 | 99 | 16 | 10 | -33 | 8 | /
Cc1ccc(Cc2cnc(NC(=O)C3CCCO3)s2)cc1 (configuration not stated) | 103 | 24 | 20 | 19 | 33 | /
CCOC(=O)c1cnc(SCC(=O)OCC(=O)NC2CCS(=O)(=O)C2)nc1N (configuration not stated) | 106 | 5 | 2 | -6 | 3 | /
CN(C)C(=C(C#N)C#N)N1CCN(c2ccc(Cl)c(Cl)c2)CC1 | 122 | 42* | -15 | 8 | 27 | 10
CCSc1ccc2c(c1)N(CCCN1CCN(C)CC1)c1ccccc1S2 | 104 | 42* | 26 | 17 | 24 | 31*
CC1CCN(c2c([N+](=O)[O-])nn(-c3ccc4c(c3)OCCO4)[n+]2[O-])CC1 | 87 | 44* | 23 | 22 | 38 | 29
CCOC(=O)COn1c(=O)c(-c2cc3ccccc3o2)[n+]([O-])c2ccccc21 | 91 | 44* | 21 | 7 | 29 | 12
